Assay results as given in ChEMBL document CHEMBL4513147, “CO-ADD screening of Armstrong State University (GA, USA) compounds”.
Results with a measured potency or affinity are listed apart.

Columns and labels:
[1] = test system: Staphylococcus aureus; conditions: Concentration 32 ug.mL-1; ASSAY_TEST Inhibition of Bacterial Growth; detection method Absorption (OD600); MEDIA CAMHB; plate type 384well; NBS; CORNING #3640; time 18 hr
[2] = test system: Escherichia coli; conditions: Concentration 32 ug.mL-1; ASSAY_TEST Inhibition of Bacterial Growth; detection method Absorption (OD600); MEDIA CAMHB; plate type 384well; NBS; CORNING #3640; time 18 hr

COc1ccc2c(c1)C(=O)C(=Cc1ccoc1)CC2
Inhibition [1]: 24.21%
Inhibition [2]: 0.87%

COc1cc2c(cc1OC)C(=O)C(=Cc1ccco1)CC2
Inhibition [1]: 23.29%
Inhibition [2]: 6.96%

COc1ccc2c(c1)CCC(=Cc1ccc(OC)nc1)C2=O
Inhibition [1]: -4.04%
Inhibition [2]: 1.52%

COc1ccc2c(c1)C(=O)C(=Cc1cnccc1OC)CC2
Inhibition [1]: 16.33%
Inhibition [2]: 1.39%

COc1ccc2c(c1)C(=O)C(=Cc1cccc(C=C3CCc4ccc(OC)cc4C3=O)c1)CC2
Inhibition [1]: 5.74%
Inhibition [2]: 2.05%

COc1cccc2c1CCC(=Cc1ccoc1)C2=O
Inhibition [1]: 21.03%
Inhibition [2]: -0.51%

COc1ccc2c(c1)C(=O)C(=Cc1cccnc1OC)CC2
Inhibition [1]: 16.7%
Inhibition [2]: 4.57%

Cc1ccc(C=C2CN(C(=O)OC(C)(C)C)C/C(=C\c3ccc(C)cc3C)C2=O)c(C)c1
Inhibition [1]: 9.56%
Inhibition [2]: -6.82%

COc1cc2c(cc1OC)C(=O)C(=Cc1ccoc1)CC2
Inhibition [1]: 22.02%
Inhibition [2]: 2.08%

COc1ccc2c(c1)CCC(=Cc1cccnc1)C2=O
Inhibition [1]: 11.8%
Inhibition [2]: 5.55%

COc1ccc2c(c1)C(=O)C(=Cc1cccnc1Br)CC2
Inhibition [1]: 5.72%
Inhibition [2]: 0.26%

COc1cccc2c1CCC(=Cc1cccc(C=C3CCc4c(OC)cccc4C3=O)c1)C2=O
Inhibition [1]: -26.12%
Inhibition [2]: -22.27%

COc1ccc2c(c1)C(=O)C(=Cc1ccco1)CC2
Inhibition [1]: 20.52%
Inhibition [2]: 4.79%

COc1ccc2c(c1)CCC(=Cc1ccncc1)C2=O
Inhibition [1]: 16.04%
Inhibition [2]: 3.11%

CC(C)(C)OC(=O)N1CC(=Cc2ccco2)C(=O)/C(=C/c2ccco2)C1
Inhibition [1]: 17.59%
Inhibition [2]: 1.8%

COc1ccc2c(c1)C(=O)C(=Cc1cncc(Br)c1)CC2
Inhibition [1]: 75.2%
Inhibition [2]: 2%

COc1ccc2c(c1)CCC(=Cc1cccnc1Br)C2=O
Inhibition [1]: 11.61%
Inhibition [2]: -5.29%

COc1ccc2c(c1)C(=O)C(=Cc1cccnc1Cl)CC2.Cl
Inhibition [1]: 20.04%
Inhibition [2]: 2.21%

COc1ccc2c(c1)C(=O)C(=Cc1cccnc1)CC2
Inhibition [1]: 17.94%
Inhibition [2]: 4.25%

COc1ccc2c(c1)CCC(=Cc1ccccn1)C2=O
Inhibition [1]: 14.37%
Inhibition [2]: 1.84%

COc1ccc2c(c1)CCC(=Cc1ccoc1)C2=O
Inhibition [1]: 24.71%
Inhibition [2]: 8.45%

COc1ccc2c(c1)C(O)C(=Cc1cccnc1Cl)CC2 (configuration not stated)
Inhibition [1]: 5.45%
Inhibition [2]: 4.12%

COc1ccc2c(c1)CCC(=Cc1cccnc1Cl)C2=O
Inhibition [1]: 1.26%
Inhibition [2]: -0.89%

COc1ccc2c(c1)C(=O)C(=Cc1ccccn1)CC2
Inhibition [1]: 11.08%
Inhibition [2]: 3.58%

COc1cccc2c1CCC(=Cc1ccco1)C2=O
Inhibition [1]: 13.6%
Inhibition [2]: 5.5%

COc1ccc2c(c1)CCC(=Cc1cnccc1OC)C2=O
Inhibition [1]: 0.49%
Inhibition [2]: -6.17%

COc1ccc2c(c1)CCC(=Cc1cncc(Br)c1)C2=O
Inhibition [1]: 0.4%
Inhibition [2]: -0.04%

COc1ccc(/C=C/C(=O)c2ccc(OCc3ccc(Br)cc3)cc2)cc1OC
Inhibition [1]: -11.78%
Inhibition [2]: -9.61%

COc1ccc2c(c1)CCC(=Cc1ccco1)C2=O
Inhibition [1]: 19.21%
Inhibition [2]: 7.9%

CC(C)(C)OC(=O)N1CC(=Cc2ccoc2)C(=O)/C(=C/c2ccoc2)C1
Inhibition [1]: 3.94%
Inhibition [2]: -5.28%

COc1ccc2c(c1)C(=O)C(=Cc1cccnc1Cl)CC2
Inhibition [1]: 6.88%
Inhibition [2]: -2.48%
